Source: PubChem (National Center for Advancing Translational Sciences (NCATS))
TCR act = activators of T cell receptors; primary human leukocytes, anti-CD3, IL-2 HTRF, 48 h; Potency, µM (titrated, usually from 9.22 µM), inactives show at the top dose activation of IL-2 secretion, hits mostly activators; 330,000 tested, under 10 active; note: % of control where 0% means no effect
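1) Mix primary human leukocytes, a-CD3 beads and compound. 2) Incubate 48 hr. 3) Add HTRF IL-2 reagents (a-IL-2-K, a-IL-2-d2).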
Sfp PPTase inh = blocks B. subtilis Sfp PPTase activity; AID 1490; Potency, µM, for inactives: largest response in the series, negative = inhibition, actives largely listed as inhibitors; 310,000 tested, 3.5% active; Q9F4F7; Biochemical Sfp PPTase activity, qHTS;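 note: the enzyme is Sfp with the accession as filed and its product quenches rhodamine fluorescence; potency is the fitted concentration of half-maximal effect; 0% = enzyme reaction without inhibitor and -100% = no enzyme wells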
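After 15 min at room temperature with compound, 15 nM Sfp received 5 uM rhodamine-CoA plus 12.5 uM BHQ-2-ybbR (50 mM Hepes pH 7.6, 10 mM MgCl2). Rate came from the fluorescence difference over 30 min, ex 525/em 598 nm.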
ClpP mod = qHTS Assay for Activators of ClpP; purified B. subtilis ClpP, FRET peptide cleavage, 20 min; Potency, µM (highest dose often 57.5 µM), for the others: at the highest dose activity change, negative = active; ATP-dependent Clp protease proteolytic subunit (Bacillus subtilis (strain 168)), P80244; 340,000 tested, 1.9% active; active = well fitted falling curve with a large enough effect; inconclusive = small, poorly fitted or top-dose-only effect; inactive = no such curve, though single readings can be large or run the other way; note: potency is the fitted concentration of half-maximal effect; the source files actives as falling curves though it sought activators and does not explain the sign; nearly all actives have a fitted effect of over 65% in size
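FRET quenching reversal measured ClpP activation: 10 microg/mL B. subtilis ClpP at pH 8 with the FRET-FV decapeptide, read at 430 nm after 320 nm excitation. The 20-min minus 0-min signal was scaled between DMSO/no-enzyme wells and ADEP (5.8 microM final).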
uPA surface inh = inhibitors of cell surface uPA generation; cell surface uPA generation assay, qHTS; Potency, µM (doses to about 38.3 µM), for inactives: at the highest dose activity change, negative = inhibition, most hits filed as inhibitors; 330,000 tested, 0.31% active; AID 540303; active = well fitted inhibition curve with a large enough effect; inconclusive = small, poorly fitted or top-dose-only effect; inactive = no such curve, though single readings can be large or run the other way; tested in mouse RAW 264.7 cells; note: potency is the fitted concentration of half-maximal effect; % is set by controls: 0 for no effect and ±100 for the full control effect; nearly all actives have a fitted effect of over 55% in size
An asterisk follows results filed as active; ? = inconclusive; nt = no result shown; ! = not active in a repeat; [ ] = dose if it differs, or a comment. Sampled rows, rich in hits. Any-hit rate of the full collection: about 4.2%. Unless noted, calls come from the whole dose curve; as a rule, active = well fitted curve in the direction sought with a large enough effect; inconclusive = small, poorly fitted or top-dose-only effect, or another doubt; inactive = no such curve, though single readings can be large; an effect the other way counts as inactive or inconclusive.

SMILES	TCR act	Sfp PPTase inh	ClpP mod	uPA surface inh
CCOc1ccc(N(C(=O)CNC(=O)c2ccco2)C(C(=O)NC2CCCC2)c2cccnc2)cc1 (configuration not stated)	1.3%	12.9%	nt	0.0%
COCCNC(=O)CSc1nnc(NC(=O)C2CC(=O)N(c3ccccc3OC)C2)s1 (configuration not stated)	1.4%	50.1µM*	-11.7%	-1.6%
OCCN(Cc1ccccc1)Cc1ccccc1F	nt	39.8µM*	-0.9%	12.1%
CCOc1ccc(-n2c(=O)c3c(C)c(C)sc3n(CC(=O)C(C)(C)C)c2=O)cc1	nt	nt	-0.5%	nt
CC(C)Oc1ccc(C(=O)Nc2ccc(-c3nc4ccccc4s3)cc2)cc1	nt	nt	-19.6%	nt
COc1ccc(/C(N)=N/OC(=O)Cc2cccs2)cc1	3.2%[46.1 µM]	6.0%	-2.1%	6.4%
COc1ccc(C(=O)NC(=S)Nc2ccccc2[N+](=O)[O-])cc1OC	5.0%	89.1µM*	nt	0.5%
Cc1cccn2cc(-c3ccc(S(=O)(=O)N4CCCCC4)cc3)nc12	3.6%	5.9%	nt	-1.2%
COc1ccc(-c2nnc(NC(=O)C3=COCCO3)o2)cc1	1.8%[46.1 µM]	3.8%	?	2.4%
CCC(O)c1nc2ccccc2n1Cc1cccc(Cl)c1 (configuration not stated)	nt	nt	0.2%	nt
Cc1cc(NC(=O)C(C)C)ncc1NC(=O)c1ccccn1	0.2%	79.4µM*	-0.4%	7.6%
COc1ccc(NC(=O)c2ccc(-c3ccc(-c4noc(C)n4)cc3C)cc2)cc1N1CCN(C)CC1	3.5%	31.6µM*	-0.9%	?
Fc1ccc2nc(Nc3ccccc3)sc2c1	11.7%	11.5%	11.2µM*	3.8%
CCOc1ccc(Nc2nc3ccccc3n3c(CC)nnc23)cc1	nt	nt	-5.9%	nt
COc1cc(C(=S)N(C)C)ccc1O	-0.6%	39.8µM*	0.4%	-1.4%
O=C(CNCCc1ccc(F)cc1)Nc1cc(F)ccc1F	0.6%	63.1µM*	0.7%	-7.4%
CC(C)Cn1c(/C=C/c2ccccc2)nc2ccccc21	-4.5%[46.1 µM]	-18.8%	7.08µM*	-10.5%
COc1ccccc1N=c1oc2cc(O)ccc2cc1C(N)=O	3.9%	6.9%	-1.0%	-7.5%
O=C(CSc1ccccc1)Nc1ccccc1C(=O)O	6.5%	4.7%	3.9%	4.1%
COc1ccc(C(=O)/C=C/Nc2ccc([N+](=O)[O-])cc2C)cc1OC	-14.0%	-29.1%	1.6%	0.9%
COc1cccc(NC(=O)CN2C(=O)CC(c3ccco3)Sc3ccccc32)c1 (configuration not stated)	nt	nt	0.6%	nt
CC(C)CNS(=O)(=O)c1ccc(CCC(=O)NCc2ccco2)cc1	3.1%[46.1 µM]	39.8µM*	-7.5%	-5.9%
O=C1N/C(=C/c2ccco2)C(=O)N1Cc1ccccc1F	-0.2%[46.1 µM]	50.1µM*	-2.1%	0.9%
c1ccc(CSc2ccc(-c3ccccn3)nn2)cc1	-1.2%	9.1%	nt	-6.8%
Cc1cc(=O)oc2cc(Oc3ncccn3)ccc12	5.3%	23.0%	31.6µM*	-0.9%
SMILES	TCR act	Sfp PPTase inh	ClpP mod	uPA surface inh
COc1ccc(OC)c(-c2cc(C(=O)Nc3c(C)nn(Cc4ccccc4Cl)c3C)no2)c1	-1.9%	7.0%	35.5µM*	nt
COc1cc2nc(N3CCOCC3)nc(NC3CCN(Cc4ccccc4)CC3)c2cc1OC	nt	nt	4.3%	nt
C(=N/Nc1nccs1)/c1cccnc1	-3.6%	50.1µM*	nt	0.6%
COc1ccc(N=Nc2n(C)c3ccccc3[n+]2C)cc1	nt	50.1µM*	nt	nt
N#CC1=C(S)N(c2ccccc2)C2(CCCCC2)NC1=O	0.9%[46.1 µM]	28.2µM*	-0.6%	5.5%
CCC(C)(C)n1nnnc1C(c1cc2cc3c(cc2[nH]c1=O)OCO3)N1CCN(C)CC1 (configuration not stated)	nt	11.3%	8.91µM*	9.3%
Cc1cc(C)cc(NC(=O)c2ccc3c(O)c(S(=O)(=O)c4ccccc4)c(=O)[nH]c3c2)c1	nt	nt	-4.4%	nt
CC1=C(C(=O)O)N2C(=O)C(NC(=O)c3ccccc3Cl)C2SC1 (configuration not stated)	4.7%	8.91µM*	nt	-2.4%
COc1ccc(CC(=O)Nc2cc(S(=O)(=O)N3CCCCC3)ccc2OC(C)C)cc1OC	nt	nt	1.8%	nt
COc1ccc(C)cc1NC(=O)c1cc2c(s1)CCC2	-0.5%	0.9%	-8.6%	-0.2%
CCCCCCCCCCC[N+](C)(C)CC/C=C1/c2ccccc2Sc2ccc(Cl)cc21	10.2%	39.8µM*	-5.3%	-10.8%
COc1ccc(NC(C)=O)cc1CP(=O)(c1ccccc1)c1ccccc1	-2.0%	2.1%	-0.9%	-2.9%
CCOC(=O)c1c(/N=C/c2cccc([N+](=O)[O-])c2O)sc(C)c1C	5.1%[46.1 µM]	39.8µM*	?	-1.2%
COc1cc2nc(C3CCC3)nc(N3CCN(c4ccccc4OC)CC3)c2cc1OC	-1.9%[46.1 µM]	-23.3%	-3.4%	-10.5%
Cc1ccc2nc(NC(=O)c3cc(-c4ccco4)nc4ccccc34)sc2c1	5.4%[46.1 µM]	-1.5%	17.8µM*	1.4%
Cc1ccc(NC(=O)CSc2nnc3scc(-c4ccc(Cl)cc4)n23)cc1	nt	nt	-5.4%	nt
N#Cc1ccc(-c2ccco2)nc1SCc1ccccc1	nt	-8.6%	10µM*	-3.5%
CCCC(=O)Nc1nc(C)c(-c2csc(Nc3cc(OC)ccc3OC)n2)s1	-4.0%	-18.7%	-3.5%	5.2%
NCCCCCCNS(=O)(=O)c1cccc2c(Cl)cccc12	2.3%	63.1µM*!	-16.8%	?
CC(C)CC1NC(=O)N(CC(=O)Nc2ccc(-c3ccccc3)cc2)C1=O (configuration not stated)	-12.7%	nt	-0.4%	18.4%
O=C(c1ccc(Cl)cc1)c1oc2ccccc2c1CS(=O)c1ccc(Cl)cc1 (configuration not stated)	-2.3%	56.2µM*	-3.2%	nt
O=C(CC(c1cccs1)N1Cc2ccccc2C1=O)Nc1ccccc1F (configuration not stated)	nt	nt	-2.8%	nt
CS(=O)(=O)c1ccc2nc(NC(=O)c3ccco3)sc2c1	-4.6%[46.1 µM]	2.4%	-11.2%	10µM*
COc1ccc(OC)c(/C=N/NC(=O)CC2C(=O)NN=C2C)c1 (configuration not stated)	9.7%	18.8%	28.2µM*	-1.9%
CCc1ccc(CCC(=O)Nc2sc3c(c2C#N)CCCC3)o1	-0.8%	-46.8%	-1.9%	nt
O=C1c2cccc3cccc(c23)C(=O)N1OS(=O)(=O)c1ccc(Br)cc1	3.1%[46.1 µM]	0.8%	nt	2.6%
COc1ccc(-c2c(-c3cc(OC)cc(OC)c3)n(C)c3ccc(-c4ccc5[nH]ccc5c4)cc23)cc1	-6.2%	nt	4.3%	-1.6%
CCOc1ccccc1NC(=O)Cn1c(=O)sc2ccccc21	-71.4%	14.0%	-1.2%	-6.2%
COCCNC(=O)c1c(N)n(-c2cccc(C)c2)c2nc3ccccc3nc12	3.9%	-20.2%	-15.9%	8.8%
